Where “and” joins values, the source holds several entries; their conditions need not be identical. Identical values can stand only once. Hit rate of the full screen: of about 5,500 compounds, about 2,000 (36%) were called active. Another 18% or so got no clear call; they are omitted. Rule as the data show it: active = normalized growth mostly below about 0.91 (no sharp cut-off); inconclusive = no clear call, values can overlap the other calls; inactive = mostly above about 0.92. The list shows a part of the results.
Assay: chemical genetic growth profiling, strain panel (AID 1159580);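 also: tested at 20 µM; growth read once vehicle control cultures reached saturation at 30 °C; 1 = growth at the plate median or of vehicle wells; lower values mean less growth of the strain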
Details: S. cerevisiae deletion strains, growth OD

Measured: normalized growth

Cc1c(N(C)CS(=O)(=O)O)c(=O)n(-c2ccccc2)n1C
inactive: locus YAL021C, strain ccr4, active compounds read low 1.01 | locus YAL026C, strain drs2, active compounds read low 1.01 | locus YAL030W, strain snc1, active compounds read low 1.01 | locus YBL061C, strain skt5, active compounds read low 1.01 | locus YBR009C, strain hhf1, active compounds read low 1 | locus YBR021W, strain FUR4, active compounds read low 0.991 | locus YBR023C, strain chs3, active compounds read low 1.01 | locus YBR171W, strain sec66, active compounds read low 1.02 | locus YBR229C, strain ROT2, active compounds read low 0.989 | locus YBR231C, strain swc5, active compounds read low 1.02 | locus YBR279W, strain paf1, active compounds read low 1.04 | locus YCL011C, strain gbp2, active compounds read low 1.01 | locus YCL016C, strain dcc1, active compounds read low 1.01 | locus YCL029C, strain bik1, active compounds read low 0.992 | locus YCL061C, strain MRC1, active compounds read low 1.01 | locus YCL069W, strain vba3, active compounds read low 1.01 | locus YCR088W, strain abp1, active compounds read low 1.01 | locus YDL005C, strain med2, active compounds read low 1.01 | locus YDL035C, strain GPR1, active compounds read low 1 | locus YDL040C, strain nat1, active compounds read low 1.01 | locus YDL074C, strain BRE1, active compounds read low 1.06 | locus YDL101C, strain DUN1, active compounds read low 1 | locus YDL134C, strain PPH21, active compounds read low 0.979 | locus YDL185W, strain tfp1, active compounds read low 0.992 | locus YDL192W, strain arf1, active compounds read low 0.982 | locus YDR001C, strain nth1, active compounds read low 1.01 | locus YDR069C, strain doa4, active compounds read low 1.01 | locus YDR101C, strain arx1, active compounds read low 1.03 | locus YDR137W, strain rgp1, active compounds read low 1.01 | locus YDR159W, strain sac3, active compounds read low 1 | locus YDR162C, strain NBP2, active compounds read low 0.987 | locus YDR195W, strain ref2 1.01 | locus YDR297W, strain sur2, active compounds read low 1.01 | locus YDR318W, strain mcm21, active compounds read low 0.976 | locus YDR334W, strain swr1, active compounds read low 1.01 | locus YDR335W, strain msn5, active compounds read low 1.01 | locus YDR388W, active compounds read low 0.982 | locus YDR392W, strain spt3, active compounds read low 1.01 | locus YDR502C, strain sam2, active compounds read low 1 | locus YEL003W, strain gim4, active compounds read low 1.01 | locus YEL037C, strain rad23, active compounds read low 1.01 | locus YEL061C, strain CIN8 (second series), active compounds read low 1.02 | locus YEL061C, strain CIN8, active compounds read low 0.999 | locus YER015W, strain faa2, active compounds read low 1.01 | locus YER016W, strain bim1, active compounds read low 1.01 | locus YER110C, active compounds read low 0.994 | locus YER111C, strain swi4, active compounds read low 1.01 | locus YER155C, strain BEM2 (second series), active compounds read low 1.02 | locus YER155C, strain BEM2, active compounds read low 0.992 | locus YER167W, strain BCK2, active compounds read low 0.979 | locus YFR010W, strain ubp6, active compounds read low 1.02 | locus YGL078C, strain dbp3, active compounds read low 0.985 | locus YGL086W, strain mad1, active compounds read low 0.995 | locus YGL167C, strain pmr1, active compounds read low 1.01 | locus YGL173C, strain kem1, active compounds read low 1.02 | locus YGL227W, strain vid30, active compounds read low 1.01 | locus YGL240W, strain doc1, active compounds read low 1.03 | locus YGL248W, strain PDE1, active compounds read low 0.991 | locus YGL253W, strain hxk2, active compounds read low 1.01 | locus YGR135W, strain pre9, active compounds read low 0.96 | locus YGR252W, strain gcn5, active compounds read low 0.968 | locus YHR013C, strain ard1, active compounds read low 0.999 | locus YHR027C, strain rpn1, active compounds read low 1.01 | locus YHR030C, strain SLT2, active compounds read low 0.984 and 1 | locus YHR079C, strain IRE1 (second series), active compounds read low 0.986 | locus YHR079C, strain IRE1, active compounds read low 0.98 | locus YHR094C, strain hxt1, active compounds read low 0.985 | locus YHR129C, strain ARP1, active compounds read low 0.988 | locus YHR142W, strain chs7, active compounds read low 1.02 | locus YHR200W, strain rpn10, active compounds read low 0.981 | locus YIL066C, strain RNR3, active compounds read low 0.998 | locus YIL073C, strain SPO22, active compounds read low 0.997 | locus YIL125W, strain kgd1, active compounds read low 0.993 | locus YIR030C, strain dcg1, active compounds read low 0.982 | locus YJL092W, strain hpr5, active compounds read low 1.01 | locus YJL095W, strain BCK1 (second series), active compounds read low 1.02 | locus YJL095W, strain BCK1, active compounds read low 1 and 0.996 | locus YJL115W, strain asf1, active compounds read low 1 | locus YJL129C, strain trk1, active compounds read low 1.01 | locus YJL134W, strain LCB3, active compounds read low 0.986 | locus YJL154C, strain vps35, active compounds read low 1.01 | locus YJL164C, strain tpk1, active compounds read low 1.01 | locus YJL166W, strain qcr8, active compounds read low 1.02 | locus YJL168C, strain set2, active compounds read low 0.989 | locus YJL187C, strain SWE1 (second series), active compounds read low 0.997 | locus YJL187C, strain SWE1, active compounds read low 1.01 | locus YJR043C, strain POL32, active compounds read low 1 | locus YJR066W, strain TOR1, active compounds read low 0.946

Reference: PubChem BioAssay AID1159580 (chemical genetic matrix, 2015)
